# Measured values taken from PubChem BioAssay (EPA / NIEHS).
# Active and inactive are the calls of the source. Rule for the calls: active = hit-call score of the fitted dose curve at least 0.9, where 1 is the maximum; inactive = score below 0.9.
# Assays:
# Settings in all cases: mRNA level, 48 h; actives raise or lower the signal
# [1] = read-out: Cytochrome P450 4A22 (Homo sapiens) (UniProt Q5TCH4); test: LTEA_HepaRG_CYP4A22: Life Technologies and Expression Analysis (LTEA) Assay for Cytochrome P450 4A22 (CYP4A22) using HepaRG (AID 2283495)
# How it was run: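 HepaRG, 48 h post-plating -> serum-free induction medium; dosed 48 h, duplicate, 8 conc. (100 uM top, half-log), 0.5% DMSO. Readout: CYP4A22 mRNA by qRT-PCR, ACTB/GAPDH/POLR2A normalization; gain/loss fit relative to DMSO.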
# [2] = read-out: Cytochrome P450 7A1 (Homo sapiens) (UniProt P22680); test: LTEA_HepaRG_CYP7A1: Life Technologies and Expression Analysis (LTEA) Assay for Cytochrome P450 7A1 (CYP7A1) using HepaRG (AID 2283496)
# How it was run: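 Using 0.5% DMSO as vehicle and baseline, chemicals were tested in duplicate over an 8-point range from 100 uM on HepaRG cells for 48 h; qRT-PCR signals were normalised to ACTB, GAPDH and POLR2A.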
# [3] = read-out: Glutathione S-Transferase (GSTA2), GSTA2 (gene 2939); test: LTEA_HepaRG_GSTA2: Life Technologies and Expression Analysis (LTEA) Assay for Glutathione S-Transferase (GSTA2) using HepaRG (AID 2283497)
# How it was run: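 qRT-PCR readout of GSTA2 transcript, normalized to three housekeeping genes, fitted bidirectionally against 0.5% DMSO baseline. Differentiated HepaRG cells received compound for 48 h at 8 concentrations (top 100 uM, half-log steps).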
# [4] = read-out: Glutamate-cysteine ligase catalytic (GCLC), GCLC (gene 2729); test: LTEA_HepaRG_GCLC: Life Technologies and Expression Analysis (LTEA) Assay for Glutamate-cysteine ligase catalytic (GCLC) using HepaRG (AID 2283498)
# How it was run: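 HepaRG, 48 h exposure, 8-pt half-log series from 100 uM, 0.5% DMSO vehicle; TaqMan qRT-PCR for GCLC mRNA, housekeeping-normalized; bidirectional curve fit vs DMSO baseline.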
# [5] = read-out: growth arrest and DNA damage 45 (GADD45G), GADD45G (gene 10912); test: LTEA_HepaRG_GADD45G: Life Technologies and Expression Analysis (LTEA) Assay for growth arrest and DNA damage 45 (GADD45G) using HepaRG (AID 2283499)
# How it was run: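 HepaRG, 48 h exposure, top 100 uM, half-log 8-point series, 0.5% DMSO vehicle, duplicates. Readout: GADD45G transcript by qRT-PCR (Fluidigm array), housekeeping-normalised (ACTB/GAPDH/POLR2A). Bidirectional curve fit vs DMSO baseline.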
# [6] = read-out: Glutamate-cysteine ligase regulatory (GCLM), GCLM (gene 2730); test: LTEA_HepaRG_GCLM: Life Technologies and Expression Analysis (LTEA) Assay for Glutamate-cysteine ligase regulatory (GCLM) using HepaRG (AID 2283500)
# How it was run: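 HepaRG, 48 h dosing, 100 uM top, half-log x8, 0.5% DMSO vehicle. Readout: GCLM mRNA by TaqMan qRT-PCR, housekeeping-normalized (ACTB/GAPDH/POLR2A). Curves fit bidirectionally vs DMSO baseline.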
# [7] = read-out: Glutathione S-transferase M3 (GSTM3), GSTM3 (gene 2947); test: LTEA_HepaRG_GSTM3: Life Technologies and Expression Analysis (LTEA) Assay for Glutathione S-transferase M3 (GSTM3) using HepaRG (AID 2283501)
# How it was run: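 qRT-PCR read-out of GSTM3 transcript, normalized to three housekeeping genes, from human HepaRG cells after 48 h chemical exposure. Eight-point half-log series, top 100 uM, 0.5% DMSO vehicle; gain or loss fitted relative to DMSO baseline.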
# [8] = read-out: Heat shock 70 kDa protein 1 (HSPA1A), gene 3303; test: LTEA_HepaRG_HSPA1A: Life Technologies and Expression Analysis (LTEA) Assay for Heat shock 70 kDa protein 1 (HSPA1A) using HepaRG (AID 2283502)
# How it was run: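 HepaRG, 48 h exposure, 8-pt half-log CRC from 100 uM in 0.5% DMSO, duplicates. Readout: TaqMan qRT-PCR of HSPA1A mRNA, housekeeping-normalized (ACTB/GAPDH/POLR2A). Bidirectional fit vs 0.5% DMSO baseline.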
# [9] = read-out: 3-Hydroxy-3-Methylglutaryl-CoA Synthase 2 (HMGCS2), HMGCS2 (gene 3158); test: LTEA_HepaRG_HMGCS2: Life Technologies and Expression Analysis (LTEA) Assay for 3-Hydroxy-3-Methylglutaryl-CoA Synthase 2 (HMGCS2) using HepaRG (AID 2283504)
# How it was run: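 qRT-PCR read-out of HMGCS2 transcript, normalised to three housekeeping genes, in HepaRG cells after 48 h chemical exposure. Eight-point curves from 100 uM, half-log dilutions, 0.5% DMSO vehicle; gain or loss fitted relative to DMSO baseline.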
# HGF (gene 3082) = test: LTEA_HepaRG_HGF: Life Technologies and Expression Analysis (LTEA) Assay for Hepatocyte Growth Facto (HGF) using HepaRG (AID 2283505)
# How it was run: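 HepaRG, 48 h dosing, 8-pt half-log series from 100 uM in 0.5% DMSO, duplicates. Readout: TaqMan qRT-PCR of HGF mRNA, housekeeping-normalized; bidirectional curve fit vs DMSO baseline.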
# [10] = read-out: Insulin Like Growth Factor 1 (IGF1), IGF1 (gene 3479); test: LTEA_HepaRG_IGF1: Life Technologies and Expression Analysis (LTEA) Assay for Insulin Like Growth Factor 1 (IGF1) using HepaRG (AID 2283506)
# How it was run: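 qRT-PCR readout of IGF1 mRNA, normalized to three housekeeping genes, after 48 h chemical exposure of HepaRG cells. Concentrations: 8-point half-log series, top 100 uM, 0.5% DMSO vehicle. Gain or loss fitted against DMSO baseline.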
# [11] = read-out: Intercellular Adhesion Molecule 1 (ICAM1), ICAM1 (gene 3383); test: LTEA_HepaRG_ICAM1: Life Technologies and Expression Analysis (LTEA) Assay for Intercellular Adhesion Molecule 1 (ICAM1) using HepaRG (AID 2283507)
# How it was run: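 HepaRG, 48 h exposure, 8-pt half-log series from 100 uM, 0.5% DMSO vehicle, duplicates. Readout: TaqMan qRT-PCR mRNA, housekeeping-normalized (ACTB/GAPDH/POLR2A). Bidirectional curve fit vs DMSO baseline.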
# [12] = read-out: Interleukin 6 (IL6), IL6 (gene 3569); test: LTEA_HepaRG_IL6: Life Technologies and Expression Analysis (LTEA) Assay for Interleukin 6 (IL6) using HepaRG (AID 2283509)
# How it was run: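 qRT-PCR read-out of IL6 transcript, normalized to three housekeeping genes, after 48 h chemical exposure of HepaRG cells; 8-point half-log series, top 100 uM, 0.5% DMSO vehicle. Bidirectional curve fitting against DMSO baseline.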
# [13] = read-out: Interleukin 6 Receptor (IL6R), IL6R (gene 3570); test: LTEA_HepaRG_IL6R: Life Technologies and Expression Analysis (LTEA) Assay for Interleukin 6 Receptor (IL6R) using HepaRG (AID 2283510);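 for AC50: differentiated human HepaRG liver cells in serum-free induction medium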
# How it was run: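 HepaRG, 48 h exposure, 8-pt half-log series, top 100 uM, 0.5% DMSO vehicle, duplicates. Read-out: TaqMan qRT-PCR of IL6R transcript, housekeeping-gene normalized. Gain or loss fitted relative to DMSO baseline.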
# [14] = read-out: Potassium channel subfamily K member 1 (KCNK1), KCNK1 (gene 3775); test: LTEA_HepaRG_KCNK1: Life Technologies and Expression Analysis (LTEA) Assay for Potassium channel subfamily K member 1 (KCNK1) using HepaRG (AID 2283511)
# How it was run: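 HepaRG, 48 h exposure, 8-pt half-log series top 100 uM, 0.5% DMSO vehicle, duplicates. Readout: KCNK1 transcript by qRT-PCR (Fluidigm array), housekeeping-normalized; bidirectional curve fit relative to DMSO baseline.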
# [15] = read-out: Keratin 19 (KRT19), KRT19 (gene 3880); test: LTEA_HepaRG_KRT19: Life Technologies and Expression Analysis (LTEA) Assay for Keratin 19 (KRT19) using HepaRG (AID 2283512)
# How it was run: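 HepaRG, 48 h chemical exposure, 8-pt half-log CRC from 100 uM, 0.5% DMSO vehicle, duplicates. Readout: TaqMan qRT-PCR of KRT19 mRNA, housekeeping-normalized (ACTB/GAPDH/POLR2A). Bidirectional fit vs DMSO baseline.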
# [16] = read-out: JUN Transcription Factor, JUN (gene 3725); test: LTEA_HepaRG_JUN: Life Technologies and Expression Analysis (LTEA) Assay for JUN Transcription Factor using HepaRG (AID 2283513)
# How it was run: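 HepaRG, 48 h exposure, 8-pt half-log series top 100 uM, 0.5% DMSO, duplicate. JUN mRNA by qRT-PCR (Fluidigm), housekeeping-normalized (ACTB/GAPDH/POLR2A); bidirectional curve fit vs DMSO baseline.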
# [17] = read-out: Lipase C (LIPC), LIPC (gene 3990); test: LTEA_HepaRG_LIPC: Life Technologies and Expression Analysis (LTEA) Assay for Lipase C (LIPC) using HepaRG (AID 2283514)
# How it was run: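 HepaRG, 48 h exposure, 8-pt half-log series from 100 uM in 0.5% DMSO, duplicates. Readout: LIPC mRNA by Fluidigm qRT-PCR, housekeeping-normalized (ACTB/GAPDH/POLR2A). Gain or loss fitted bidirectionally against DMSO baseline.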
# [18] = read-out: Hypoxia-inducible factor 1-alpha (Homo sapiens) (UniProt Q16665); test: LTEA_HepaRG_HIF1A: Life Technologies and Expression Analysis (LTEA) Assay for Hypoxia-inducible factor 1 (HIF1A) Trancription factor using HepaRG (AID 2283503)
# How it was run: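 Gain- or loss-of-signal HIF1A mRNA changes are fitted against a DMSO baseline. HepaRG cultures receive eight concentrations, highest 100 uM, for 48 h in serum-free induction medium with 0.5% DMSO.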
# Chain of Hypoxia-inducible factor 1-alpha (Homo sapiens) (Q16665 whole entry, looked up): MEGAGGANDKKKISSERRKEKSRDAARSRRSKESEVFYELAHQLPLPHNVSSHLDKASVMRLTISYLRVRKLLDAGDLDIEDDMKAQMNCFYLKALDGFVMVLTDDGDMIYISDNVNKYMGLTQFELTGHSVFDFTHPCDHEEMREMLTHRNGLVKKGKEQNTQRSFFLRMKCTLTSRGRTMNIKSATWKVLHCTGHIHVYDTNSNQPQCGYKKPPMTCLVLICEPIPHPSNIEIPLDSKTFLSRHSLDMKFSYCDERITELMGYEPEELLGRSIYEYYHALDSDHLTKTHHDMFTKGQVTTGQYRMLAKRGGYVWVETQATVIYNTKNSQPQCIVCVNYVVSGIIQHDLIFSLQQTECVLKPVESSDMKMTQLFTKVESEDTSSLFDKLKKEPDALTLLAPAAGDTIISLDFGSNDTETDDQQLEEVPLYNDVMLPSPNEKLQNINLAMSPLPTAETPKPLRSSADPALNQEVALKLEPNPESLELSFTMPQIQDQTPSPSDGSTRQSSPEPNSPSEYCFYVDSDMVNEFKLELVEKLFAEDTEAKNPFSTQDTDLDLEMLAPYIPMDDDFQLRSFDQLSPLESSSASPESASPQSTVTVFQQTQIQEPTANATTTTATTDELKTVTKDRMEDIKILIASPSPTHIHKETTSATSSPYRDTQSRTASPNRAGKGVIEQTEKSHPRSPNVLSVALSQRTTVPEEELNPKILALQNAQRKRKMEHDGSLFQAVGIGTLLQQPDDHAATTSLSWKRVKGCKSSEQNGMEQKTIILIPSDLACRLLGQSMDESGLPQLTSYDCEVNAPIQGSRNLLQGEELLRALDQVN
compound,measurement,setting,value
CC(=O)[C@H]1CC[C@H]2[C@@H]3CCC4=CC(=O)CC[C@]4(C)[C@H]3CC[C@]12C,AC50,[1],31.1 µM (active)
same,AC50,[2],26.8 µM (active)
same,AC50,[3],34.5 µM (active)
same,AC50,[4],91.1 µM (active)
same,AC50,[5],23 µM (active)
same,outcome,[6],inactive
same,AC50,[7],93.1 µM (active)
same,AC50,[8],70.2 µM (active)
same,AC50,[9],29.2 µM (active)
same,AC50,HGF (gene 3082),85.4 µM (active)
same,AC50,[10],32.4 µM (active)
same,AC50,[11],33.3 µM (active)
same,AC50,[12],83.5 µM (active)
same,AC50,[13],50 µM (active)
same,AC50,[14],56.6 µM (active)
same,AC50,[15],50 µM (active)
same,AC50,[16],50 µM (active)
same,AC50,[17],34.6 µM (active)
CN(C)C(=O)Nc1ccc(Cl)c(Cl)c1,outcome,[1],inactive
same,AC50,[2],6.86 µM (active)
same,AC50,[3],50 µM (active)
same,AC50,[4],35.8 µM (active)
same,outcome,[5],inactive
same,AC50,[6],50 µM (active)
same,outcome,[7],inactive
same,outcome,[8],inactive
same,outcome,[18],inactive
same,outcome,[9],inactive
same,outcome,HGF (gene 3082),inactive
same,outcome,[10],inactive
same,outcome,[11],inactive
same,outcome,[12],inactive
same,outcome,[13],inactive
same,outcome,[14],inactive
same,AC50,[15],50 µM (active)
same,outcome,[16],inactive
same,outcome,[17],inactive
CCN(CC)C(=O)c1cccc(C)c1,outcome,[1],inactive
same,outcome,[2],inactive
same,outcome,[3],inactive
same,outcome,[4],inactive
same,outcome,[5],inactive
same,outcome,[7],inactive
same,outcome,[8],inactive
same,outcome,[18],inactive
same,outcome,[9],inactive
same,outcome,HGF (gene 3082),inactive
same,AC50,[10],13.1 µM (active)
same,outcome,[11],inactive
same,outcome,[12],inactive
same,outcome,[13],inactive
same,outcome,[14],inactive
same,outcome,[15],inactive
same,outcome,[16],inactive
same,outcome,[17],inactive
C=CCOC(Cn1ccnc1)c1ccc(Cl)cc1Cl (configuration not stated),AC50,[1],18.6 µM (active)
same,AC50,[2],35.3 µM (active)
same,AC50,[4],88.7 µM (active)
same,AC50,[5],91.6 µM (active)
same,outcome,[6],inactive
same,outcome,[7],inactive
same,outcome,[8],inactive
same,AC50,[18],79.6 µM (active)
same,AC50,[9],32.4 µM (active)
same,outcome,HGF (gene 3082),inactive
same,AC50,[10],18.3 µM (active)
same,AC50,[11],13.2 µM (active)
same,AC50,[12],73.7 µM (active)
same,AC50,[13],12.7 µM (active)
same,AC50,[14],50 µM (active)
same,AC50,[15],12.3 µM (active)
same,AC50,[16],75.5 µM (active)
same,AC50,[17],33 µM (active)
CCCCC(CC)CN1C(=O)C2C3C=CC(C3)C2C1=O (configuration not stated),AC50,[1],62.5 µM (active)
same,AC50,[2],73.6 µM (active)
same,AC50,[3],79.5 µM (active)
same,outcome,[4],inactive
same,AC50,[5],50 µM (active)
same,AC50,[6],50 µM (active)
same,outcome,[7],inactive
same,outcome,[8],inactive
same,outcome,[18],inactive
same,AC50,[9],86.3 µM (active)
same,outcome,HGF (gene 3082),inactive
same,AC50,[10],50 µM (active)
same,outcome,[11],inactive
same,AC50,[12],74.9 µM (active)
same,outcome,[13],inactive
same,outcome,[14],inactive
same,outcome,[15],inactive
same,outcome,[16],inactive
same,AC50,[17],88.2 µM (active)
